Screening data from PubChem.
Shown is part of a subset that was picked to be rich in hits.
RMI FANCM FP: inhibitors of human RMI core complex binding to FANCM MM2. Fluorescence polarization, RMI core complex with F-MM2 peptide; active compounds read low. FP signal (polarization) at 33 µM. 0.58% of 70,000 active; in the data active means FP signal below about 40
* = called active by the depositor.

SMILES	RMI FANCM FP
Cc1cc(C)c(S(=O)(=O)Nc2cc(Cl)c(O)c3ccccc23)cc1C	25*
Nc1nc2ncc(C(=O)O)nc2c(=O)[nH]1	53
NNc1nc2cc3c(cc2s1)OCCO3	-6*
CCCN1CCCc2cc(CCNS(=O)(=O)c3ccc(OC)c(F)c3)ccc21	192
COc1ccc(CCNC(=O)CS(=O)(=O)c2cccs2)cc1OC	65
Cc1ccc(N=C2CSC(=O)N2)cc1	55
N#Cc1c(-c2ccco2)c2c([nH]c1=O)-c1ccccc1CC2	-59
COCCCn1c(N)c(S(=O)(=O)c2cccs2)c2nc3ccccc3nc21	65
Cc1cc(NS(=O)(=O)c2ccc(NC(=S)NC(=O)c3ccco3)cc2)no1	59
COC(=O)c1ccccc1C(=O)N(CCCN(C)C)c1nc2c(C)ccc(Cl)c2s1	105
Cc1cc(C)c2nc(NCCN(C)C)sc2c1	74
COc1cc(/C=C\C(=O)NCc2ccc3[nH]c4c(c3c2)CCCC4)cc(OC)c1OC	54
Cc1c(-c2csc(Nc3ccc(Cl)cc3)n2)sc2nc(C(F)(F)F)nn12	65
CCCc1c(C(=O)Nc2cc(-c3ccccc3)nn2C)cnn1-c1ccccc1	53
COc1ccc(NC(=O)CSc2ccc(F)cc2)c([N+](=O)[O-])c1	9*
CC(=O)N1CCc2c(sc(N)c2C(N)=O)C1	69
CN(C)S(=O)(=O)c1ccc(C(=O)NCc2n[nH]c(=S)n2-c2cccc(C(F)(F)F)c2)cc1	56
CCCc1c2c(cc3c(=O)cc(C(=O)OCC)oc13)CCCC2	32*
CCN1CCc2c(sc(NC(=O)CCS(=O)(=O)c3ccc(F)cc3)c2C(N)=O)C1	37*
O=S(=O)(CCc1ccccc1)N1CCN(c2ccc(-c3cccs3)nn2)CC1	66
CCCCCCCCCCCCCCCC[N+](C)(C)C	34*
CCOc1ccc(-c2csc(NC(=O)C3CCCCC3)n2)cc1	71
NNC(=O)C1C(C(=O)NN)C1c1ccccc1 (configuration not stated)	58
Cc1nnc(NCCO)[nH]c1=O	52
CSc1ccc(-c2ccncc2)nn1	60
SMILES	RMI FANCM FP
CC(C)CNC(=O)Cc1csc(SCC(=O)c2ccc3c(c2)OCO3)n1	71
Cn1c(=O)c2c(O)c(C=Nc3cccc(Cl)c3Cl)c(=O)n(C)c2n(C)c1=O	45
Cn1c(=O)c2cc(C(=O)Nc3ccc(C(F)(F)F)cc3)sc2n(C)c1=O	64
Cc1cc(O)c2c(CN3CCN(Cc4ccc5c(c4)OCO5)CC3)cc(=O)oc2c1	53
COC(=O)c1ccc(CSc2ccccn2)cc1	54
CC(=O)N1CC(C)=C(C#N)C1O (configuration not stated)	-1*
Cc1cc(Cl)c(Cl)cc1S(=O)(=O)Nc1ccccc1C(=O)O	63
Oc1c(Cl)cc(Cl)cc1C=Nc1cccc2cccnc12	27*
CSc1cccc(C(=O)Nc2nnc(-c3cc(C)ccc3C)o2)c1	52
O=c1c2sc3ccccc3c2[nH]c(=S)n1CC1CCCO1 (configuration not stated)	57
COc1ccc(Oc2ccc([N+](=O)[O-])c3nonc23)cc1	4*
CCCOc1ccc(Br)cc1C1C(C(N)=O)=C(C)Nc2ncnn21 (configuration not stated)	68
CCOC(=O)CCC(=O)Nc1c(C(=O)Nc2ccc(F)c(Cl)c2)oc2ccccc12	56
Cc1cccc(CC(=O)NNC(=O)c2ccc(=O)n(Cc3ccccc3)c2)c1	62
O=C(Cc1ccc(F)cc1)N1CCCC(c2nnc(-c3cccs3)o2)C1 (configuration not stated)	63
Cc1cc(=O)oc2cc(O)c(O)cc12	10*
CCOc1ccc2c(c1)=CC(=Cc1sc(=S)n(CC3CCCO3)c1O)C(=O)N=2 (configuration not stated)	23*
CSc1nnc(-c2ccccc2NC(=O)/C=C/c2cccc(F)c2)o1	66
COC(=O)c1sccc1N/N=C(\C#N)C(=O)c1ccc(Cl)cc1	58
CC1(C)SC2C(NC(=O)C(N)c3ccccc3)C(=O)N2C1C(=O)O (configuration not stated)	60
O=C1NC(=Nc2ccc(Cl)cc2)SC1Cc1cccc([N+](=O)[O-])c1 (configuration not stated)	62
Oc1c(Cl)cc(Cl)cc1C=Nc1ccc2c(c1)COCO2	37*
CCn1c(SCC(=O)c2ccc(OC)cc2)nc2c([nH]c3ccccc32)c1=O	105
O=C1c2ccc(O)c(O)c2C(=O)c2c(O)ccc(O)c21	43
O=S(=O)(c1ccc(-c2cnco2)cc1)N(Cc1ccccn1)Cc1ccccn1	58
Clc1cccc(N2CCN(CN3CCN(c4cccc(Cl)c4)CC3)CC2)c1	54
COc1ccc(S(=O)(=O)NCc2ccco2)c(C)c1C	64
O=[N+]([O-])c1ccc(OCC(O)CN2CCCCC2)cc1 (configuration not stated)	54
COc1ccc(S(=O)(=O)N2N=C(c3cccc(NS(C)(=O)=O)c3)CC2c2ccccc2C)cc1 (configuration not stated)	60
Cc1nc2ccccc2c(=O)n1-c1cccc(NS(=O)(=O)c2cccc([N+](=O)[O-])c2)c1	54
